# Key:
# [1] = molecular target: Dual specificity protein kinase CLK3 (Homo sapiens) (UniProt P49761); conditions: at 1 µM;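 further: each value is the mean inhibition of CLK3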
# [2] = molecular target: Dual specificity tyrosine-phosphorylation-regulated kinase 1A (Homo sapiens) (UniProt Q13627); conditions: at 0.1 µM
# [3] = molecular target: Dual specificity tyrosine-phosphorylation-regulated kinase 1A (Homo sapiens) (UniProt Q13627); conditions: at 1 µM
# [4] = molecular target: Dual specificity tyrosine-phosphorylation-regulated kinase 1B (Homo sapiens) (UniProt Q9Y463); conditions: at 0.1 µM
# [5] = molecular target: Dual specificity tyrosine-phosphorylation-regulated kinase 1B (Homo sapiens) (UniProt Q9Y463); conditions: at 1 µM
# [6] = molecular target: T1, Dual specificity tyrosine-phosphorylation-regulated kinase 2 (Homo sapiens) (UniProt Q92630); conditions: at 0.1 µM
# T1 sequence (whole entry): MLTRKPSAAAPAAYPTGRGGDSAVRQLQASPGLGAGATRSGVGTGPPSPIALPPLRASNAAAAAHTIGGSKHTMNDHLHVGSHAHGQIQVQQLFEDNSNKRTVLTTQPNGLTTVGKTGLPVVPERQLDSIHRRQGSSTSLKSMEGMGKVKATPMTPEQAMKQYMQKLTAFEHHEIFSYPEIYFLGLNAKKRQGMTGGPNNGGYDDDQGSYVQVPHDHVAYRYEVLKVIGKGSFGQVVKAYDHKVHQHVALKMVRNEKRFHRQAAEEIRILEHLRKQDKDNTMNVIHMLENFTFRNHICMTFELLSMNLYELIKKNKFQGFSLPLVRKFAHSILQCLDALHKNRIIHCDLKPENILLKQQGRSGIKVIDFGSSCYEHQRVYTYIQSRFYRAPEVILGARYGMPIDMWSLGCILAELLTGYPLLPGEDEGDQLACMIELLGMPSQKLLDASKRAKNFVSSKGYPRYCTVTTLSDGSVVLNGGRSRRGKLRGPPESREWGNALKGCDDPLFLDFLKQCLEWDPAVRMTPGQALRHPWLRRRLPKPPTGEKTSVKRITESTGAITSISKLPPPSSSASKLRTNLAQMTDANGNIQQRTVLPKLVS
# [7] = molecular target: T1, Dual specificity tyrosine-phosphorylation-regulated kinase 2 (Homo sapiens); conditions: at 1 µM
# [8] = molecular target: Glycogen synthase kinase-3 alpha (Homo sapiens) (UniProt P49840); conditions: at 0.1 µM
# [9] = molecular target: Glycogen synthase kinase-3 alpha (Homo sapiens) (UniProt P49840); conditions: at 1 µM
# [10] = molecular target: Glycogen synthase kinase-3 beta (Homo sapiens) (UniProt P49841); conditions: at 0.1 µM
# [11] = molecular target: Glycogen synthase kinase-3 beta (Homo sapiens) (UniProt P49841); conditions: at 1 µM
# [12] = molecular target: Homeodomain-interacting protein kinase 1 (Homo sapiens) (UniProt Q86Z02); conditions: at 0.1 µM
# [13] = molecular target: Homeodomain-interacting protein kinase 1 (Homo sapiens) (UniProt Q86Z02); conditions: at 1 µM
# [14] = molecular target: T2, Homeodomain-interacting protein kinase 4 (Homo sapiens) (UniProt Q8NE63); conditions: at 0.1 µM
# T2 sequence (whole entry): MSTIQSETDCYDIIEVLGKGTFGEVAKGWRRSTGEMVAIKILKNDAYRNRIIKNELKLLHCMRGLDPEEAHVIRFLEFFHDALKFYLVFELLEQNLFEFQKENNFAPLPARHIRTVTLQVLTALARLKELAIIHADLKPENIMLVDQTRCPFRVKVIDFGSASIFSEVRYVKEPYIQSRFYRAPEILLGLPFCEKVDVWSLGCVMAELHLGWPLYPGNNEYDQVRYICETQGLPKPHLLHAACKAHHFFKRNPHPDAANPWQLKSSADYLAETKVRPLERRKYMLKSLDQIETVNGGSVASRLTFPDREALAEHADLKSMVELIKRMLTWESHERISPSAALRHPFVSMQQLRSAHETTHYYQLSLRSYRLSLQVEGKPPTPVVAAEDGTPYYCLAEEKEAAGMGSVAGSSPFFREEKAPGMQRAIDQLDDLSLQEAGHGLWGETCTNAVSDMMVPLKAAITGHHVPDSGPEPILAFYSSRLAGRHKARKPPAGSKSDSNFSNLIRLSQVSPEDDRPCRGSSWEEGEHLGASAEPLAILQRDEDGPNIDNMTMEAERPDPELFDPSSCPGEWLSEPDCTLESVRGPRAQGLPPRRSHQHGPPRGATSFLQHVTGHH
# [15] = molecular target: T2, Homeodomain-interacting protein kinase 4 (Homo sapiens); conditions: at 1 µM
# [16] = molecular target: Mitogen-activated protein kinase 9 (Homo sapiens) (UniProt P45984); conditions: at 0.1 µM
# [17] = molecular target: Mitogen-activated protein kinase 9 (Homo sapiens) (UniProt P45984); conditions: at 1 µM
# [18] = molecular target: Mitogen-activated protein kinase 1 (Homo sapiens) (UniProt P28482); conditions: at 0.1 µM
# [19] = molecular target: Mitogen-activated protein kinase 1 (Homo sapiens) (UniProt P28482); conditions: at 1 µM
# [20] = molecular target: Mitogen-activated protein kinase 3 (Homo sapiens) (UniProt P27361); conditions: at 0.1 µM;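 further: each value is a mean inhibition figure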
# Chain of Mitogen-activated protein kinase 3 (Homo sapiens) (P27361 whole entry): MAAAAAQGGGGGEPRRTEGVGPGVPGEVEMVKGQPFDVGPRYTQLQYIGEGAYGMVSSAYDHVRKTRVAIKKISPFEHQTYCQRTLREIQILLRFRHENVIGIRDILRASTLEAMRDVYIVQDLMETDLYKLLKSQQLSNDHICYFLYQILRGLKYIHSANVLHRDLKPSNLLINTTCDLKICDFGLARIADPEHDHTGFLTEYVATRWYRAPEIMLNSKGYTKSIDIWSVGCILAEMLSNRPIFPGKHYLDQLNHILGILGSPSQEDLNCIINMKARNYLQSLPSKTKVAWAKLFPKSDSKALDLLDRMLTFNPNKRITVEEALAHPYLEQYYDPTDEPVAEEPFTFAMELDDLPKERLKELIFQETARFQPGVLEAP
# Chain of Homeodomain-interacting protein kinase 1 (Homo sapiens) (Q86Z02 whole entry, looked up): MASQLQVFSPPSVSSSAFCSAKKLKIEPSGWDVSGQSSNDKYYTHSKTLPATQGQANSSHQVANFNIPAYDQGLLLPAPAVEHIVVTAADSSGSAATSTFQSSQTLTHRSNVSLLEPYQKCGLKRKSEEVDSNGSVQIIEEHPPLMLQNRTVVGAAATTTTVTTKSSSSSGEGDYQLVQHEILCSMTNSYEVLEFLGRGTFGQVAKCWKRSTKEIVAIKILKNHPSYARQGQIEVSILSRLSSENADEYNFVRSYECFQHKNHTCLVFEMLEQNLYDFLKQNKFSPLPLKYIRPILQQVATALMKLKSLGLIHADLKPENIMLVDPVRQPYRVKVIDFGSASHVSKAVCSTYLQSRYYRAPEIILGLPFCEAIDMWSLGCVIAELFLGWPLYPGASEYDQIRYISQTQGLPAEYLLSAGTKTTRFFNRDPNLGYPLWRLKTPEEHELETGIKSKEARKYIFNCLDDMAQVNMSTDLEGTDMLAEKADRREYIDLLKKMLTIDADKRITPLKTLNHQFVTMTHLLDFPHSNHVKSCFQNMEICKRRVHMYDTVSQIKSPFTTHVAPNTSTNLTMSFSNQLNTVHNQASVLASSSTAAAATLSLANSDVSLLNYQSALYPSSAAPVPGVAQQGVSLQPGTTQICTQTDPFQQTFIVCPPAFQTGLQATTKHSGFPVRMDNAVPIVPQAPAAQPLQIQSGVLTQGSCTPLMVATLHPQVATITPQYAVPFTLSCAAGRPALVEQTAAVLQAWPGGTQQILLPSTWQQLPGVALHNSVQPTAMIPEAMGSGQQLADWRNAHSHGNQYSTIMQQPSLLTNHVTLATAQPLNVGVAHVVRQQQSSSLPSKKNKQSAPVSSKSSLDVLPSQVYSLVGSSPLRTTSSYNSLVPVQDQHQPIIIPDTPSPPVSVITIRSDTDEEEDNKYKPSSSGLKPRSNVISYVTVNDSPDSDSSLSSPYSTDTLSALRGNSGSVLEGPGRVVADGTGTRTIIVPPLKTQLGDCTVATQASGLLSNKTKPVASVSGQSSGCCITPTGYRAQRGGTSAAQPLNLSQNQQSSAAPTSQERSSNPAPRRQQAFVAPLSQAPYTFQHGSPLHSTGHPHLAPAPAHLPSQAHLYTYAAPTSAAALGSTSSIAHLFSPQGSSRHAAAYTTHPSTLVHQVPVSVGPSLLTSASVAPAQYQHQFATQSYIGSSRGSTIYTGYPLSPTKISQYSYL
# Chain of Glycogen synthase kinase-3 alpha (Homo sapiens) (P49840 2-483 limits assumed): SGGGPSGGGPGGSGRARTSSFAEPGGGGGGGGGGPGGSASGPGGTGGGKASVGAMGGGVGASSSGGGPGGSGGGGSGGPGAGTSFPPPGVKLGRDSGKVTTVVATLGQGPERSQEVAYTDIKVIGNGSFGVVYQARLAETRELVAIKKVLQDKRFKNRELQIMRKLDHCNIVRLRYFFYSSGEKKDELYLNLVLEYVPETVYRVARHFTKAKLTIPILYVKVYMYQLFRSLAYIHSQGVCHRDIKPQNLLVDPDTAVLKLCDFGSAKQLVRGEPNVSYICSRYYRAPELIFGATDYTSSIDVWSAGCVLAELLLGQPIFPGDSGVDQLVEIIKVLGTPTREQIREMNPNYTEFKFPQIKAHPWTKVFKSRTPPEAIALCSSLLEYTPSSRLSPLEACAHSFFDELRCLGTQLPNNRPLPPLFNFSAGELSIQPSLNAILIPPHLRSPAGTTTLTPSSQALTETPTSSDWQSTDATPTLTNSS
# Chain of Dual specificity tyrosine-phosphorylation-regulated kinase 1B (Homo sapiens) (Q9Y463 whole entry, looked up): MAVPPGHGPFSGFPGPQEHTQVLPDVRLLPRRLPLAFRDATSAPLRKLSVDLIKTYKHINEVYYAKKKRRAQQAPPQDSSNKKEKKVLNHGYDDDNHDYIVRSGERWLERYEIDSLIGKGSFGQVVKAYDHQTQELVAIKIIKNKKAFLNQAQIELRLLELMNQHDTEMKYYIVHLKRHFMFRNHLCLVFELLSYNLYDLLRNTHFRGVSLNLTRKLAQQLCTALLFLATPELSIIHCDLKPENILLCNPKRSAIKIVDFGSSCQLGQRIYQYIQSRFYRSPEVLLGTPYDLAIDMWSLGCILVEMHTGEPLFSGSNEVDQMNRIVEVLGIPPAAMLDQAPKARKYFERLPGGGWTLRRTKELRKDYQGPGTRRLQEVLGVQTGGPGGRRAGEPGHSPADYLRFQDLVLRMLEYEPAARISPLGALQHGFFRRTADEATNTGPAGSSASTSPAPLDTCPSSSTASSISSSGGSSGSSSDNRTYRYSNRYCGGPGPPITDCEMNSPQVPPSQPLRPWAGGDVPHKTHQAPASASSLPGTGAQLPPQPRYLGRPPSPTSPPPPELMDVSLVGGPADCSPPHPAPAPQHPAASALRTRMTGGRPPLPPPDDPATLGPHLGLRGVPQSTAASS
# Chain of Mitogen-activated protein kinase 1 (Homo sapiens) (P28482 whole entry): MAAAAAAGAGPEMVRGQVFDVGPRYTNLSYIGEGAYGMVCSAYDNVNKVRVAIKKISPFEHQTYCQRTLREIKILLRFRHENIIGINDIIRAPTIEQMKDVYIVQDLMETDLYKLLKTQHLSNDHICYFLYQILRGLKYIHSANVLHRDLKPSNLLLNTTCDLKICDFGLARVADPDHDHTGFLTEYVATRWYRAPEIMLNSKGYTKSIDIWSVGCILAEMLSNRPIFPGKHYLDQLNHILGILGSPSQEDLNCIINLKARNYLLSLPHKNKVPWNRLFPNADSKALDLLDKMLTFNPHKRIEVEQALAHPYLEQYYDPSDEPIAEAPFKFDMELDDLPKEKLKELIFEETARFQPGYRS
# Chain of Mitogen-activated protein kinase 9 (Homo sapiens) (P45984 whole entry, looked up): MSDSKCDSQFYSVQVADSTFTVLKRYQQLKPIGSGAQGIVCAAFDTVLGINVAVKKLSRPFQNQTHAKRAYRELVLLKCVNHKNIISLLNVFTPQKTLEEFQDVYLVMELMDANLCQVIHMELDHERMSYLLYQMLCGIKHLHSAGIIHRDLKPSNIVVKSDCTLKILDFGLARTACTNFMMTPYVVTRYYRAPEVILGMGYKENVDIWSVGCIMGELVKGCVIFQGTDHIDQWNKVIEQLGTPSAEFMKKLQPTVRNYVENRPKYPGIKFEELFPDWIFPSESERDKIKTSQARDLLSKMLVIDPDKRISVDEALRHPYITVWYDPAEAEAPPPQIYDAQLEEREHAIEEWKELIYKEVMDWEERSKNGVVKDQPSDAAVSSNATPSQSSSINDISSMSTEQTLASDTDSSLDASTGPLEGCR
# Chain of Glycogen synthase kinase-3 beta (Homo sapiens) (P49841 whole entry, looked up): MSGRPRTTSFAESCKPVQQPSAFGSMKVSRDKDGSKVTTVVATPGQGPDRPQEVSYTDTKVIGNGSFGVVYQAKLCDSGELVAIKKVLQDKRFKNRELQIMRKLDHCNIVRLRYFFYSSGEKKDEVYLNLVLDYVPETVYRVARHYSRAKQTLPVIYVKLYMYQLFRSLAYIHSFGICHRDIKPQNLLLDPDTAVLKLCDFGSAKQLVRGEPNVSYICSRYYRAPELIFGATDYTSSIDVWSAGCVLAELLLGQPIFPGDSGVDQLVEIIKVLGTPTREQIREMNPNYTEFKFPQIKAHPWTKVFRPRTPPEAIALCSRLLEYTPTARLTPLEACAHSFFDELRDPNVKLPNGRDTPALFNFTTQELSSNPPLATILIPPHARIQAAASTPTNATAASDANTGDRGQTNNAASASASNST
# Chain of Dual specificity protein kinase CLK3 (Homo sapiens) (P49761 whole entry, looked up): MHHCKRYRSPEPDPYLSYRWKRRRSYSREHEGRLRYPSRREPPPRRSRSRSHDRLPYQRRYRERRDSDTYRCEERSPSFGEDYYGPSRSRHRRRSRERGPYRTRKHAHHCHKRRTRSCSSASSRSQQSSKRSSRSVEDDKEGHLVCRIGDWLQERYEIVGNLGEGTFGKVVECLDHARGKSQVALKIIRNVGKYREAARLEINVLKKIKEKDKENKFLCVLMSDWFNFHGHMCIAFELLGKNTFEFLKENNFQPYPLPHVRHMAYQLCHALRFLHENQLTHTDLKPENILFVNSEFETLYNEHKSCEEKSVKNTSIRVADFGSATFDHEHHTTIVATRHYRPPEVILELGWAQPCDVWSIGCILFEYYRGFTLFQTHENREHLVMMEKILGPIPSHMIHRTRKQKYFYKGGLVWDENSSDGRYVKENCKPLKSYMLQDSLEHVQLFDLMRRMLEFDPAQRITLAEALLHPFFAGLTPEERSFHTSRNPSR
SMILES,inhibition [1],inhibition [2],inhibition [3],inhibition [4],inhibition [5],inhibition [6],inhibition [7],inhibition [8],inhibition [9],inhibition [10],inhibition [11],inhibition [12],inhibition [13],inhibition [14],inhibition [15],inhibition [16],inhibition [17],inhibition [18],inhibition [19],inhibition [20]
NS(=O)(=O)c1cccc(-c2cc3ccncc3cc2OCc2ccccc2)c1,3.46%,3.42%,5.5%,0.3%,2.52%,3.59%,3.57%,1.97%,4.81%,0.8%,3.55%,1.1%,6.53%,1.76%,8.61%,0.94%,3.75%,4.71%,5.84%,4.25%
ON=C1CCc2cc(-c3nc(C4CCNCC4)[nH]c3-c3ccncc3)ccc21,0.22%,-0.17%,1.12%,0.17%,-0.11%,-0.01%,1.2%,1.4%,5.93%,0.85%,4.56%,-5.24%,0.65%,-1.3%,2.78%,2.05%,3.06%,-1.76%,1.85%,1.87%
CS(=O)(=O)Nc1cccc(-c2ccc3c(NC(=O)C4CC4)n[nH]c3c2)c1,0.41%,-0.85%,2.54%,-0.36%,0.44%,1.73%,0.58%,2.17%,10.3%,1.76%,9.5%,-3.76%,0.93%,-0.79%,-0.86%,2.2%,0.27%,-0.71%,1.14%,2.44%
CC(C)c1ccc2c(c1)NC(=O)/C2=N/Nc1ccc(S(N)(=O)=O)cc1,-0.08%,0.62%,2.99%,3.56%,4.99%,0.96%,-0.44%,4.22%,16.5%,4.19%,16.8%,-1.88%,4.72%,0.27%,1.57%,0.14%,0.34%,2.02%,0.4%,1.56%
CCOc1nccc2c1nc(-c1nonc1N)n2CC,2.9%,1.13%,3.41%,0.32%,2.83%,1.54%,2.84%,3.1%,10.2%,3.37%,11.9%,5.35%,9.39%,6.7%,12.2%,1.55%,1.43%,4.78%,4.07%,5.64%
COc1cc2ncnc(Nc3ccc4c(cnn4Cc4ccccc4)c3)c2cc1OC,0.4%,2.51%,2.6%,-2.48%,0.09%,2.37%,2.95%,4.71%,6.57%,4.13%,7.35%,-5.38%,-0.46%,-0.51%,0.79%,0.52%,1.98%,2.88%,4.22%,1.19%
NS(=O)(=O)c1ccc(NC=C2C(=O)Nc3ccc4ncsc4c32)cc1,17.3%,30.9%,63.2%,20.4%,57.6%,10.9%,46.2%,40.4%,70.9%,41.1%,71.8%,14.2%,47.4%,2.67%,21.7%,8.45%,36.1%,11%,47.4%,7.04%
N#Cc1c(NC(=O)c2ccccc2F)sc2c1CCCC2,-0.09%,-0.74%,1.91%,0.18%,0.36%,-2%,-2.88%,-0.74%,0.03%,-0.5%,-0.09%,-4.32%,-0.26%,-0.44%,1.41%,-2.15%,2.33%,-0.94%,-1.13%,-1.39%
Cc1cc(O)cc(C)c1/C=C/c1cncc(C(=O)N(C)C)c1,1.59%,1.64%,3.33%,1.15%,2%,2.94%,3.72%,6.93%,10.2%,6.11%,9.44%,0.32%,4.88%,4.28%,7.94%,-0.29%,2.38%,2.76%,2.51%,3.48%
CCS(=O)(=O)c1ccc(OC)c(Nc2nccc(N(C)c3ccc4c(C)n[nH]c4c3)n2)c1,2.41%,2.89%,3.45%,-0.67%,-0.22%,2.84%,2.34%,2.43%,3.41%,1.45%,1.7%,-2.02%,1.03%,0.52%,1.15%,3.79%,2.08%,5.51%,5.64%,4.15%
CN(C)C(=O)O[C@H]1CN[C@H](C#Cc2cc3ncnc(Nc4ccc(OCc5cccc(F)c5)c(Cl)c4)c3s2)C1,1.86%,1.54%,3.38%,0.21%,0.78%,2%,2.24%,1.64%,5.51%,1.31%,4.1%,-0.07%,0.31%,0.17%,1.29%,2.26%,6.8%,-0.55%,2.89%,1.44%
Oc1cccc(-c2nc(-c3ccccc3)[nH]c2-c2ccncc2)c1,2.52%,2.29%,8.77%,1.25%,7.99%,2.63%,5.4%,5.29%,14.8%,5.61%,18.9%,1.65%,4.29%,10.7%,44.9%,2.02%,10.7%,5.56%,5.82%,3.48%
CCCN1CCCC(c2ccc(Nc3nc(Nc4cc(F)ccc4C(N)=O)c4cc[nH]c4n3)c(OC)c2)C1 (stereo not given),22.3%,67.5%,82.7%,72%,82.4%,36.3%,82.3%,1.49%,2.99%,0.7%,4.25%,46%,79.5%,58.1%,84.3%,70.3%,91.3%,8.06%,36.5%,5.61%

# From ChEMBL document CHEMBL1961873, “Compounds: GSK PKIS; Assays: Nanosyn kinase panel” (2012)
